Inconclusive results are not listed. The source made the active and inactive calls. Unless noted, calls follow the shape of the dose curve; as a rule, active = well fitted curve in the direction sought with a large enough effect; inconclusive = small, poorly fitted or top-dose-only effect, or another doubt; inactive = no such curve, though single readings can be large; an effect the other way counts as inactive or inconclusive.
Experiments:
[1] = qHTS assay for measurement of the activity of small molecule inhibitors on Zika virus induced Caspase-3 activity in human iPSC derived neural progenitor cells (hNPCs) (AID 1224857); details: hNPCs ZIKV-induced caspase-3/7, Caspase-Glo luminescence, 6 h; series mostly up to 45.7 µM; also: nearly all actives have a fitted effect of over 65% in size
Procedure, shortened: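 Zika virus (2 FFU/cell) infection of human iPSC-derived NPCs, 6 h, following 1 h compound preincubation. Read-out: Caspase-Glo 3/7 luminescence.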

[2] = qHTS assay for measurement of the activity of small molecule inhibitors on Zika virus induced Caspase-3 activity in human astrocytoma cells (AID 1224859); details: SNB-19 ZIKV-induced caspase-3/7, luminescence, 6 h; series mostly up to 45.7 µM
Procedure, shortened: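 Caspase activation in ZIKV-infected SNB-19 cells (2 FFU/cell, 6 h) measured by Caspase-Glo 3/7 luminescence after 30 min RT; compound pre-incubated 1 h; normalised to uninfected and infected controls.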

[3] = qHTS assay to identify small molecule inhibitors of chordoma cells - UCH-1 (AID 1259355); details: UCH-1 chordoma viability, CellTiter-Glo, 48 h, combination, with auranofin plus four topoisomerase inhibitors; series mostly up to 46.1 µM; also: nearly all actives have a fitted effect of over 55% in size
Procedure, shortened: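 Screening used approved and investigational drugs in 15-point titration against 800 seeded cells per well. A fixed combination of auranofin with camptothecin, doxorubicin, rubitecan and topotecan followed compound addition, and growth was scored by CellTiter-Glo after 48hr.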

[4] = qHTS assay to identify small molecule inhibitors of chordoma cells - UCH-2 (AID 1259356); details: UCH-2 chordoma viability, CellTiter-Glo ATP luminescence, 48 h; series mostly up to 46.1 µM
[5] = qHTS profiling for inhibitors of Plasmodium falciparum (DD2) proliferation (AID 743323; call rule not given here); details: lower = more inhibition; at 28.7 µM (top of the series)
Procedure, shortened: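 Parasite proliferation measured via DNA-dye fluorescence, as uninfected erythrocytes lack DNA. Cultures at 0.3% parasitemia and 2.5% hematocrit incubated 72 h with compound; signal scaled between vehicle and 0.29 uM artemisinin wells.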

[6] = qHTS profiling for inhibitors of Plasmodium falciparum (HB3) proliferation (AID 743324); details: Plasmodium falciparum HB3 blood-stage proliferation; at 28.7 µM (top of the series)
Procedure, shortened: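 SYBR Green fluorescence (485 ex/535 em) of lysed cultures, incubated overnight at room temperature in the dark, quantifies parasite DNA. Infected erythrocytes at 0.3% parasitemia and 2.5% hematocrit were exposed 72 h; values normalized to DMSO and 0.29 uM artemisinin controls.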

Nc1ccc(C(=O)Oc2ccccc2)c(O)c1
inactive: outcome [1] | outcome [2] | outcome [3] | outcome [4]

CC(=O)NCc1c(I)c(NC(C)=O)c(I)c(C(=O)O)c1I
inactive: outcome [1] | outcome [2] | outcome [3] | outcome [4]

COCC(=O)Nc1c(I)c(C(=O)NCC(O)CO)c(I)c(C(=O)N(C)CC(O)CO)c1I (configuration not stated)
inactive: outcome [1] | outcome [2] | outcome [3] | outcome [4]

Cc1cc(NC(=O)C2=C(O)c3ccccc3S(=O)(=O)N2C)no1
inactive: outcome [1] | outcome [2] | outcome [3] | outcome [4]

CC[N+](C)(CC)CCOC(=O)C1c2ccccc2Oc2ccccc21
inactive: outcome [1] | outcome [2] | outcome [3] | outcome [4]

CCOC(N)=O
inactive: outcome [1] | outcome [2] | outcome [3] | outcome [4]

CN1CCN(C(=O)C2CCCCC2)CC1
inactive: outcome [1] | outcome [2] | outcome [3] | outcome [4]

COc1ccc(O)cc1
inactive: outcome [1] | outcome [2] | outcome [3] | outcome [4]

CC(C)C[C@@H](N)C(=O)O
inactive: outcome [1] | outcome [2] | outcome [3] | outcome [4]

CN(C/C=C/C#CC(C)(C)C)Cc1cccc2ccccc12
inactive: outcome [1] | outcome [2] | outcome [3] | outcome [4]

C[C@H]1COc2c(C3(N)CC3)c(F)cc3c(=O)c(C(=O)O)cn1c23
inactive: outcome [1] | outcome [2] | outcome [3] | outcome [4]

CNc1c2c(nn1C)CCCC2
inactive: outcome [1] | outcome [2] | outcome [3] | outcome [4]

Cc1ccc(S(=O)(=O)NC(=O)NC2CCCCCCC2)cc1
inactive: outcome [1] | outcome [2] | outcome [3] | outcome [4]

CCCCCCCCCCOc1cc2c(=O)c(C(=O)OCC)c[nH]c2cc1OCC
2.1%: activity, percent of control [5]

CCOc1ccccc1O[C@H](c1ccccc1)[C@H]1CNCCO1
63.9%: activity, percent of control [5]
47.7%: remaining proliferation (% of control), lower = more inhibition [6]

C[C@@H]1CCC[C@H](C)N1
inactive: outcome [1] | outcome [3] | outcome [4]

CN1CCCN=C1COC(=O)C(O)(c1ccccc1)C1CCCCC1 (configuration not stated)
inactive: outcome [1] | outcome [3] | outcome [4]

Cc1cc(C)nc(NS(=O)(=O)c2ccc(N)cc2)n1
inactive: outcome [1] | outcome [3] | outcome [4]

CCC(C)(CN(C)C)OC(=O)c1ccccc1 (configuration not stated)
inactive: outcome [1] | outcome [3] | outcome [4]

CC[C@H](C)[C@H](N)C(=O)O
inactive: outcome [1] | outcome [3]

CC(=O)Nc1ccccc1
inactive: outcome [1] | outcome [3] | outcome [4]

Cc1[nH]c(C)c(Cl)c(=O)c1Cl
inactive: outcome [1] | outcome [3] | outcome [4]

O=C1c2cccc(O)c2C(=O)c2c(O)cccc21
inactive: outcome [1] | outcome [3]

Source: PubChem BioAssay (NCATS)
